Test systems include NCI-H23 lung; NCI-H226 lung; NCI-H322M lung; HOP-62 NSCLC; NCI-H460 lung; HOP-92 NSCLC; A549/ATCC NSCLC; 786-0 renal; COLO 205 colon.
Holding throughout (assay): NCI-60 one-dose screen, 48 h (100 = growth as untreated, 0 = no growth, -100 = all killed)
Settings in all cases: 10 µM unless noted

The structures appear in SMILES notation. Compounds without any hit were thinned out: in the full panel of roughly 83,000, 20% have a hit.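 Note: values are percent growth. 100 is the growth of untreated cells, values between 100 and 0 indicate rising inhibition; between -100 and 0 indicates cell death.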 Values without a mark were called inactive. The source made the active and inactive calls. The calls were made as follows: active = growth percent below 10; inactive = the rest.

For 14 molecules, growth results are on record in PubChem BioAssay (NCI).

With `CC(NNC(=S)N1CCCCCC1)c1ccc2ccccc2n1` (stereo unspecified), the growth in the assay with NCI-H23 lung was 60.9%; with NCI-H226 lung it was 45.3%; in the assay with NCI-H322M lung it was 27.2%; with HOP-62 NSCLC, 42.7%; in the assay with NCI-H460 lung, 12.5%; with HOP-92 NSCLC, 65.7%. Besides, the figures for the growth in the assay on A549/ATCC NSCLC, in the assay with 786-0 renal and in the assay with COLO 205 colon were 13.9%, 40% and 20.1%, respectively.
On to `O=CN1N=C(c2ccc(Cl)cc2)CC1c1cccc(Nc2ccnc3cc(Cl)ccc23)c1` (stereo unspecified), for which the growth with NCI-H23 lung was 11.6%; in the assay on NCI-H226 lung, 24.4%; in the assay with NCI-H322M lung, 42.4%; in the assay on HOP-62 NSCLC, 8.16% (active); in the assay with NCI-H460 lung, 11.1%; with HOP-92 NSCLC, 21.5%. The growth with A549/ATCC NSCLC is 20.9%; in the assay on 786-0 renal, 20.5%; with COLO 205 colon, -26.9% (active).
For `CCN(CC)CCNCC(=O)Oc1ccc(/C=C/C(=O)CC(=O)/C=C/c2ccc(OC(=O)CNCCN(CC)CC)c(OC)c2)cc1OC`, the growth was 5.35% (active) with NCI-H23 lung; 21% with NCI-H226 lung; 55.4% in the assay with NCI-H322M lung; 34% in the assay on HOP-62 NSCLC; 3.7% (active) in the assay with NCI-H460 lung; 39.1% in the assay with HOP-92 NSCLC. Moreover, the growth in the assay on A549/ATCC NSCLC is 38.2%; in the assay on 786-0 renal, -34.9% (active); in the assay with COLO 205 colon, 17.1%.
Consider `Nc1ccc2c(c1)C(=O)c1cc(Cl)c(Cl)cc1-2`, for which the growth is 88.8% in the assay with NCI-H23 lung; 83.1% with NCI-H226 lung; 117% with NCI-H322M lung; 94.2% with HOP-62 NSCLC; 105% in the assay with NCI-H460 lung; 72.2% with HOP-92 NSCLC. Further, the growth in the assay on A549/ATCC NSCLC is 90.7%; in the assay with 786-0 renal it was 91.4%; in the assay on COLO 205 colon, 83.5%.
As for `O=C1N=C(N2CCOCC2)S/C1=C\c1cn(-c2ccccc2)nc1-c1ccccc1`, the growth with NCI-H23 lung was 95.2%; in the assay with NCI-H226 lung, 78.8%; in the assay with NCI-H322M lung, 73.3%; in the assay on HOP-62 NSCLC, 68.5%; in the assay on NCI-H460 lung, 67.3%; with HOP-92 NSCLC, 94.6%. Further, the results for the growth in the assay on A549/ATCC NSCLC, in the assay on 786-0 renal and in the assay with COLO 205 colon were 94.8%, 25.6% and 122%, respectively.
With `Cc1ccccc1NC(=O)NC(CC(N)=O)c1ccc2c(c1)nc(-c1cccc(Oc3ccc(C(C)(C)C)cc3)c1)n2CCCN1CCCCC1C` (stereo unspecified), the growth in the assay on NCI-H23 lung was 64.7%; in the assay with NCI-H226 lung, 109%; in the assay on NCI-H322M lung, 65%; in the assay on HOP-62 NSCLC, 25.8%; in the assay on NCI-H460 lung it was -30.7% (active); in the assay with HOP-92 NSCLC, 13.5%. Also, the growth was 54.9% in the assay on A549/ATCC NSCLC, 26.7% in the assay on 786-0 renal and -65.6% (active) in the assay with COLO 205 colon.
As for `COc1ccc([N+](=O)[O-])c(S(=O)(=O)c2ccc(Cl)cc2)n1`, the growth was 81.9% in the assay on NCI-H23 lung; 91.2% in the assay with NCI-H226 lung; 106% in the assay on NCI-H322M lung; 95.2% in the assay on HOP-62 NSCLC; 98.1% with NCI-H460 lung; 63.1% in the assay on HOP-92 NSCLC. For the same molecule, the growth is 99.2% in the assay with A549/ATCC NSCLC, 70.1% in the assay with 786-0 renal and 25.2% in the assay with COLO 205 colon.
As for `CS(=O)(=O)N1CCN(Cc2cc3nc(-c4cccc5[nH]ncc45)nc(N4CCOCC4)c3s2)CC1` (tested in a mixture with another compound), the growth is 23.4% in the assay with NCI-H23 lung; 8.7% (active) in the assay with NCI-H226 lung; 3.39% (active) with NCI-H322M lung; 23.6% with HOP-62 NSCLC; 21.7% in the assay on NCI-H460 lung; -37.6% (active) with HOP-92 NSCLC. In addition, the figures for the growth with A549/ATCC NSCLC, in the assay with 786-0 renal and with COLO 205 colon were 4.32% (active), -10.5% (active) and 8.18% (active), respectively.
As to `C=C1CCC2C3(C)COC(c4ccccc4)OC3CCC2(C)C1C/C=C1/C(=O)OCC1OC(C)=O` (stereo unspecified), the growth is 101% in the assay on NCI-H23 lung; 59.6% in the assay with NCI-H226 lung; 97% with NCI-H322M lung; 96.1% in the assay with HOP-62 NSCLC; 103% in the assay on NCI-H460 lung; 100% with HOP-92 NSCLC. Also, the growth with A549/ATCC NSCLC was 83.9%; with 786-0 renal, 95.3%; with COLO 205 colon, 103%.
`Cc1n(Cc2ccc3ccccc3c2)cc[n+]1Cc1ccc2ccccc2c1`: the growth in the assay on NCI-H23 lung was 5.53% (active); in the assay on NCI-H226 lung it was 19%; in the assay on NCI-H322M lung, 48.9%; with HOP-62 NSCLC it was 18%; with NCI-H460 lung, 9.12% (active); in the assay with HOP-92 NSCLC, -20.3% (active). Moreover, the growth in the assay on A549/ATCC NSCLC was 42.3%; with 786-0 renal it was 34%; in the assay on COLO 205 colon, -57.2% (active).
As for `O=C1OC(Oc2ccccc2)(c2ccccc2)c2ccccc21` (stereo unspecified), the growth was 105% in the assay with NCI-H23 lung; 107% with NCI-H226 lung; 128% in the assay with NCI-H322M lung; 106% in the assay on HOP-62 NSCLC; 99.1% in the assay on NCI-H460 lung; 88% in the assay on HOP-92 NSCLC. For the same molecule, the growth is 95% in the assay with A549/ATCC NSCLC, 101% in the assay with 786-0 renal and 112% with COLO 205 colon.
`Cc1cccc2nnc(-c3ccccc3)n12`: the growth in the assay with NCI-H23 lung was 104%; in the assay on NCI-H226 lung, 106%; in the assay with NCI-H322M lung, 104%; with HOP-62 NSCLC it was 125%; in the assay on NCI-H460 lung, 108%; in the assay with HOP-92 NSCLC it was 105%. In addition, the growth with A549/ATCC NSCLC was 94.4%; with 786-0 renal, 94.8%; in the assay with COLO 205 colon it was 118%.
As for `COc1ccc2cc(C3=CC(=O)CCC3)ccc2c1`, the growth was 91.8% in the assay with NCI-H23 lung; 55.5% in the assay on NCI-H226 lung; 93.6% with NCI-H322M lung; 112% with HOP-62 NSCLC; 110% in the assay with NCI-H460 lung; 83.5% with HOP-92 NSCLC. Besides, the growth in the assay with A549/ATCC NSCLC was 82.6%; with 786-0 renal, 90.5%; in the assay with COLO 205 colon, 99.9%.
Take `Nc1ccc(N=Nc2ccccc2)cc1[N+](=O)[O-]`: the growth in the assay with NCI-H23 lung is 90.7%; in the assay with NCI-H226 lung, 86%; in the assay with NCI-H322M lung, 80.5%; in the assay with HOP-62 NSCLC, 91.9%; in the assay on NCI-H460 lung it was 100%; in the assay with HOP-92 NSCLC it was 91.7%. Further, the growth with A549/ATCC NSCLC was 85.9%; with 786-0 renal, 107%; with COLO 205 colon it was 95%.
